Out of some 190,000 compounds screened, about 3,500 (1.8%) were called active. The full list was thinned out, with actives kept by preference. A number with no mark means an inactive call.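 How the source made its calls: active means inhibition above a set limit, 3 SD over mean compound inhibition (cut at about 8.4% in these data); inactive means the rest.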

A short description of the assay: RAM signaling blockers in budding yeast – dse1pr::URA3 reporter, 5-FOA selection, primary screen (AID 868).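 Further: 0% = DMSO-only wells with no growth and 100% = 10 µM 1-NA-PP1 full growth; inhibition rescues growth on 5-FOA so higher OD means more RAM inhibition.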 The conditions noted are these: S. cerevisiae dse1pr::URA3 reporter, 5-FOA growth OD615, 2 d; at 50 µM; active compounds read high; analog-sensitive cbk1-as2 kinase mutant strain.
One may read the inhibition as the drop in the measured response relative to a control, in per cent. In the case of `Cn1c(=O)c(Sc2ccc(Cl)cc2)c(O)c2ccccc21`, the inhibition is 1.1%.
With `COc1cc(C(=O)NNC(=O)c2ccc(S(=O)(=O)N3CCCCC3)cc2)cc(OC)c1OC` the figure was 3.63%.
With `CC(C)Oc1ccccc1C(=O)NC(CO)C(=O)O` (configuration not stated) the figure was 1.42%; with `CCC(C(=O)OCC(=O)Nc1ccc(C(=O)Nc2ccc(OC)cc2)cc1)c1ccccc1` (configuration not stated), 4.72%; with `COc1cc(-c2nc(-c3ccncc3)no2)cc(OC)c1OC`, 1.83%.
For the molecule `CC(=O)NC1(c2ccc(F)cc2)CCN(C(=O)c2c(F)cccc2F)CC1`, the inhibition is -0.25%.
Next, `CCCCOc1ccc(C(=O)NCc2ccco2)cc1`: 0.66%.
As to `CCOC(=O)/C(C#N)=C/c1ccc(N2CCCCC2)cc1`, the inhibition is 1.57%.
In the case of `O=C(CSc1nnc2scc(-c3ccc(F)cc3)n12)NCc1ccco1`, the inhibition was 9.95% (active).
On to `CSc1ncccc1C(=O)Nc1nc2ccc(F)cc2s1`, for which the inhibition was 2.36%.
As for `Cc1ccc(SCC(=O)c2sc(-c3ccccc3)nc2C)cc1`, the inhibition is 2.13%.
For the molecule `Clc1ccc(CSc2nnc(/C=C/c3ccccc3)o2)c(Cl)c1`, the inhibition is 9.57% (active).
For the molecule `COc1cccc(/C=N/NC(=O)CNC(=O)c2ccc(S(=O)(=O)N3CCOCC3)cc2)c1OC`, the inhibition is 1.56%.
Consider `Cc1ncoc1C(=O)N1CCCC(C(=O)c2ccc3c4c(cccc24)CC3)C1` (configuration not stated), for which the inhibition is 1.14%.
Next, `O=C(NCc1cccs1)C(=O)NCC1OCCCN1S(=O)(=O)c1ccc(F)cc1` (configuration not stated): 3.25%; `Cc1cc(C)c(NC(=S)N2CCCC2C(=O)O)c(C)c1` (configuration not stated): -0.25%.
For the molecule `COc1cccc(NS(=O)(=O)c2ccc3[nH]cc(C(=O)NCCCOC(C)C)c(=O)c3c2)c1`, the inhibition is 9.49% (active).
Consider `O=C(NC(=S)Nc1ccc(S(=O)(=O)Nc2ncccn2)cc1)c1cccc(Br)c1`, for which the inhibition is 6.97%.
For the molecule `CC(O)C(NS(=O)(=O)c1ccc(Cl)cc1)C(=O)OCc1cc([N+](=O)[O-])cc2c1OCOC2` (configuration not stated), the inhibition is 14.1% (active).
Next, `CN(C)S(=O)(=O)c1ccc(NC(=O)COC(=O)c2n[nH]c3ccccc23)cc1`: 5.03%; `COC(=O)[C@@H](NC(=O)Nc1cc(Cl)ccc1C)C(C)C`: 1.68%; `Cc1nn(-c2ccccc2)c(Cl)c1C(=O)Nc1ccccc1`: 6.51%.
With `COC(=O)c1cc2nc(-c3ccccc3)cc(C(F)(F)F)n2n1` the figure was 4.75%.
For `Cc1ccc(NC(=O)Cn2cccc2C2=NC(c3ccccc3)CO2)c(C)c1` (configuration not stated), the inhibition was 0.92%.
Turning to `CC(=O)c1cccc(-n2nnnc2SCC(=O)NNC(=O)C2CCCCC2)c1`, the inhibition is 3.03%.
For `COc1ccc2nc(Nc3nc(-c4cc5ccccc5oc4=O)cs3)sc2c1`, the inhibition was 3.98%.
With `COc1ccc(S(=O)(=O)NC(C)C(=O)Nc2cccc([N+](=O)[O-])c2)cc1` (configuration not stated) the figure was 0.38%.

These data come from PubChem BioAssay AID868 (SRMLSC, 2007).
